Sampled rows, rich in hits. Any-hit rate of the full collection: about 3.5%.
GDH-TPI inh – counter-screen for M. tuberculosis FBA inhibitors: GDH-TPI coupled enzymes. GDH-TPI coupled enzyme counterscreen, NADH absorbance. inhibition, % at 4.8 µM. 360,000 compounds, 1.2% hits; in the data active = inhibition above about 30%;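 also: 0% = DMSO wells and 100% = wells lacking the enzyme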
FadD28 binding – inhibitors of Mycobacterium tuberculosis FadD28 bisubstrate binding | FadD28 bisubstrate probe binding, fluorescence polarization | inhibition, % at 12.5 µM | 360,000 compounds, 0.22% hits; in the data active = inhibition above about 8.5%, passing the limit was not always enough
Mtb hypoxia inh – reduces hypoxia-regulated biosensor signal in M. tuberculosis | M. tuberculosis hypoxia-regulated fluorescent reporter, fluorescence | fluorescence inhibition, % (concentration not given with the values) | 300,000 compounds, 0.1% hits | AID 1159583; in the data active = fluorescence inhibition mostly above about 23%, no sharp cut-off; inactive = mostly below about 17%
FBA Mtb inh – inhibitors of M. tuberculosis fructose-bisphosphate aldolase. inhibition, % at 1 µM. P9WQA3. purified M. tuberculosis FBA, fluorescence read-out. 360,000 compounds, 2.3% hits; in the data active = inhibition above about 27%;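 also: 0% = vehicle and 100% = reference inhibitor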
Target sequence (P9WQA3 whole entry, looked up): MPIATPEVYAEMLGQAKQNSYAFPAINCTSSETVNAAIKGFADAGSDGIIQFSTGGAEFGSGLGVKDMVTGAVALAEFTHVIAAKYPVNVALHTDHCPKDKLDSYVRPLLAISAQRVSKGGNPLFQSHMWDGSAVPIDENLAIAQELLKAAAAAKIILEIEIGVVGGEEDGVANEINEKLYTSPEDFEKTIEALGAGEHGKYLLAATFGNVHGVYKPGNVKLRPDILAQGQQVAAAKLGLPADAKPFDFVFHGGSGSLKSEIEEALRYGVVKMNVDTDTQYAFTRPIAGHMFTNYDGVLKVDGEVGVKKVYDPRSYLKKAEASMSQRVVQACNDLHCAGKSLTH
Mtb UGM inh – Mtb UDP-galactopyranose mutase inhibition | purified UGM, fluorescence polarization probe displacement | inhibition, % at 10 µM | 320,000 compounds, 0.06% hits; in the data active = inhibition above about 10%, passing the limit was not always enough
Rv3671c inh – inhibitors of M. tuberculosis serine protease Rv3671c. P9WHR9. inhibition, % at 5.96 µM. 320,000 compounds, 0.048% hits; in the data active = inhibition above about 38%;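 also: extracellular domain of Rv3671c used as enzyme; 0% = enzyme with DMSO and 100% = no enzyme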
An asterisk follows results filed as active; . = no result shown; + = active, no number.

SMILES	GDH-TPI inh	FadD28 binding	Mtb hypoxia inh	FBA Mtb inh	Mtb UGM inh	Rv3671c inh
FC(F)(F)c1cc(-c2cccs2)nc2ncnn12	11.2	-0.3	1.4	+	-0.6	-4.9
Cc1ccc(S(=O)(=O)C=Cc2ccccc2)cc1	.	.	11.8	.	.	.
COc1ccc(-c2cc(-c3ccccc3)nc(=O)[nH]2)cc1	13.9	-2.5	7.0	+	3.5	0.5
Nc1nc2nn(-c3ccccc3)nc2c(=O)[nH]1	14.3	.	-1.2	199.2*	0.7	-0.4
O=C1CCCCC1=CNc1ccc(S(=O)(=O)Nc2ncccn2)cc1	.	.	20.5	.	.	.
CCN1CCN(c2ccc(S(=O)(=O)N3CCCCC3)cc2NC(=O)/C=C/c2ccc(OC)c(OC)c2)CC1	20.2	-9.4	6.7	-2.7	2.9	-10.5
COc1cccc2c(=O)ccoc12	-6.8	-3.8	10.0	17.4	-1.2	-0.4
CCn1cc(C(=O)O)c(=O)c2cc(F)c(N3CCNCC3)cc21	26.6	-0.7	.	55.4*	.	1.4
COC(=O)C1=CN(C2CC2)C=C(C(=O)OC)C1c1ccccc1OC	7.6	-0.7	3.8	156.6*	4.0	-2.4
COCc1cc(C)nc2sc(C(=O)Nc3nccs3)c(N)c12	25.5	-0.8	4.1	2.7	-1.6	-1.1
CC1CN(C(C)CO)C(=O)c2cccc(NS(=O)(=O)c3ccc(F)cc3)c2OC1CN(C)S(=O)(=O)c1cn(C)cn1 (configuration not stated)	.	.	2.6	.	.	.
Cc1ccc(S(=O)(=O)c2cc3c(=O)n4ccccc4nc3n(CCCN3CCOCC3)c2=N)cc1C	17.2	-1.9	3.6	128.1*	2.2	-3.3
O=C(O)c1cc(O)c2c(c1)C(=O)c1cc(O)cc(O)c1C2=O	18.8	13.4*	.	-2.0	2.7	10.9
CC(=O)Oc1ccc(/C=C(\NC(=O)c2cccc(Br)c2)C(=O)Nc2ccc(C(=O)O)cc2)cc1	32.4*	-3.9	1.6	-0.6	0.7	0.1
O=C(/C=C(\c1ccccc1)n1cncn1)c1ccccc1	12.2	-0.6	-10.4	4.8	-0.8	-0.9
O=C(NN=Cc1ccc(Cl)cc1Cl)c1cccc(N2CCCC2=O)c1	.	.	13.2	.	.	.
CON=CC(=NNc1ccc(OC)cc1)C(=O)c1ccccc1	.	.	11.0	.	.	.
CC(=NOC(=O)c1ccccc1Br)c1ccc(C)cc1	.	.	8.4	.	.	.
CCOc1ccc2ccccc2c1C=NNC(=O)CNC(=O)Cc1ccccc1	.	.	1.2	.	.	.
COc1cc(C=N/N=C2/NC(=O)C(CC(=O)O)S2)ccc1OCc1cccc(Cl)c1 (configuration not stated)	.	.	12.4	.	.	.
O=c1[nH]c(-[n+]2ccc3ccccc3c2)c(/C=N/N=C(\[O-])c2ccccc2)s1	30.8*	-2.0	.	2.6	2.6	10.4
COc1ccc(Br)c(C(=O)OCc2cc(=O)oc3cc(C)ccc23)c1	2.3	1.4	8.0	-2.4	0.1	-2.6
CC(=O)N=c1c(C#N)cc2c(=O)n3cccc(C)c3nc2n1CCCOC(C)C	5.2	-2.9	6.9	+	-2.1	-6.8
O=C(CC1S/C(=N/N=C/c2cccs2)NC1=O)Nc1ccccc1F (configuration not stated)	32.9*	-2.0	.	3.8	-2.9	-3.4
Cc1ccc(/C=N/NC(=S)NCCc2ccccc2)s1	7.0	-0.8	.	0.2	-1.3	5.5
SMILES	GDH-TPI inh	FadD28 binding	Mtb hypoxia inh	FBA Mtb inh	Mtb UGM inh	Rv3671c inh
CC(=NNC(=O)CON=C(C)c1cccs1)c1ccc(N)cc1	.	.	-2.2	.	.	.
COc1cc(Cn2c3ccc(NC(=O)CC(C)(C)C)cc3c(=O)n2C)ccc1F	17.7	-1.7	.	178.2*	.	.
CC1CCCC(C)N1CCCNC(=O)c1cc2c(s1)-c1ccccc1OC2 (configuration not stated)	24.8	-7.6	.	+	-2.5	-2.7
O=C(O)CC1SC(=NN=Cc2ccc([N+](=O)[O-])cc2)N(c2ccc(O)cc2)C1=O (configuration not stated)	.	.	-4.9	.	.	.
O=C(CNC1CCCCC1)Nc1cccc([N+](=O)[O-])c1	-1.5	-2.8	12.6	0.5	1.3	1.0
COc1cccc(-c2cc(-c3cccnc3)nc(N)c2C#N)c1	12.4	-2.3	1.0	127.4*	-4.0	-8.8
Cc1nc(Nc2ccccc2)sc1C(=O)Nc1ccccc1	17.6	-2.9	16.7	-1.4	1.9	-7.9
CC1=C(C(=O)Nc2ccc(F)cc2)C(c2ccncc2)C2=C(CCCC2=O)N1 (configuration not stated)	12.6	-1.8	-74.7	4.4	-1.0	-10.2
CN(C)CCNC(=O)c1cc2c(s1)-c1ccccc1OC2	31.8*	-3.9	8.9	+	1.4	-3.6
O=C1N/C(=N\S(=O)(=O)Cc2ccccc2)S/C1=C/c1cc([N+](=O)[O-])ccc1O	39.2*	15.4*	13.2	-34.0	-4.6	8.0
O=C(NN1C(=O)/C(=C/C=C/c2ccco2)SC1=S)c1ccncc1	8.6	30.4*	14.5	-13.8	2.9	11.9
CCCCc1cc(=O)oc2cc(C)cc(OCC(=O)N3CCC(C(=O)O)CC3)c12	17.6	-0.6	.	123.8*	0.5	7.5
CC(CN1CCC(Cc2ccccc2)CC1)C(O)c1ccc(O)cc1 (configuration not stated)	.	.	4.8	.	.	.
CCCn1nc([N+](=O)[O-])c(C(C#N)c2nc3ccccc3o2)c(Cl)c1=O (configuration not stated)	2.6	15.1*	21.9	-14.0	4.0	14.0
COc1ccccc1C=C1SC(=S)NC1=O	27.6	-0.8	.	5.7	.	.
CCOc1ccccc1Nc1ncnc2ccccc12	6.9	-2.3	3.7	188.7*	0.5	-2.9
CC(C)CCN1C(Nc2ccccc2)=NCC1Cc1ccccc1 (configuration not stated)	.	.	2.8	.	.	.
CCc1ccc(/C=N/NC(=O)c2c[nH]c3ccccc23)s1	49.6*	1.5	.	2.9	-0.4	6.0
COc1ccc(C#Cc2c(-c3ccsc3)oc3ccc(N4CCOCC4)cc23)cc1	32.7*	-0.8	11.2	26.8	0.6	-2.2
CCN(CC)c1ccc(/C=N/n2c(-c3ccccc3Br)n[nH]c2=S)cc1	37.5*	-1.8	.	3.5	2.5	5.4
COc1ccc(Cl)cc1N(CC(=O)NN=Cc1ccc(OCC(N)=O)cc1)S(C)(=O)=O	.	.	4.2	.	.	.
Cc1ccccc1C=NNc1ncnc2nc[nH]c12	.	.	-8.5	.	.	.
COc1ccc(-c2cc(=NCCC(=O)O)c3cc(C)ccc3o2)cc1	25.6	-0.9	13.4	+	.	.
N#Cc1nc(-c2ccc(F)cc2)oc1N1CCC(C(N)=O)CC1	18.6	-0.6	3.5	+	0.8	-1.6
COCCN=c1scc(-c2cc(OC)ccc2OC)n1N=Cc1c[nH]c2ccccc12	.	.	4.3	.	.	.
CCOc1cccc2cc(-c3csc(NC(=O)CCC(=O)NCCN4CCCCC4C)n3)c(=O)oc12 (configuration not stated)	34.1*	0.2	5.5	-0.3	1.1	-7.9
O=C(OCC#CCSc1nnc(-c2cccc3ccccc23)o1)c1cc2ccccc2o1	-9.0	-4.0	48.0*	-0.2	1.5	1.1
COC(=O)C1=C(c2ccc3ccccc3c2)CC2CCC1N2C(=O)NC1CC1 (configuration not stated)	.	.	6.4	.	.	.
Cc1cccc2[nH]c(-c3ccc(NC(=O)c4ccco4)cc3)nc12	58.3*	-27.4	0.9	-2.3	2.7	-21.9
